According to PubChem BioAssay (NCATS):
Inconclusive results are not listed. Activity calls are given as the source filed them. Calls follow the shape of the dose curve; as a rule, active = well fitted curve in the direction sought with a large enough effect; inconclusive = small, poorly fitted or top-dose-only effect, or another doubt; inactive = no such curve, though single readings can be large; an effect the other way counts as inactive or inconclusive. Non-standard residues stand in square brackets, D forms with d. Residues, ends and D or L forms follow the SMILES beside them. *: point of attachment. Benzoyl(4-tBu) = CC(C)(C)c1ccc(C(=O)*)cc1; Lys(Et2) = CCN(CC)CCCC[C@H](N)C(=O)O

Assays:
[1] = BET inhibitor-based combinations targeting novel dependencies in MECOM-rearranged (r) AML: SET-2 cell line (AID 2202231); conditions: SET-2 AML cells viability, CellTiter-Glo luminescence, 48 h; viability: hits give low values, concentration not given here; also: nearly all actives have a fitted effect of over 35% in size;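 as to viability: plate controls were DMSO treated cells for no effect and wells without cells for full effect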
How it was run: (§1)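 Here, 11-point titrations of each agent were applied to 500 seeded cells and incubated 48 hr; CellTiter-Glo signal, scaled against DMSO and empty wells, was integrated as AUC, then Z-scored within the individual line.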

[2] = BET inhibitor-based combinations targeting novel dependencies in MECOM-rearranged (r) AML: OCI-AML3 cell line (AID 2202232); conditions: CellTiter-Glo luminescence, 48 h; Potency: OCI-AML3 viability; series mostly up to 46 µM; also: nearly all actives have a fitted effect of over 35% in size
How it was run: as §1

[3] = BET inhibitor-based combinations targeting novel dependencies in MECOM-rearranged (r) AML: MV-4-11 cell line (AID 2202233); conditions: MV-4-11 AML viability, CellTiter-Glo luminescence, 48 h; series mostly up to 46 µM; also: nearly all actives have a fitted effect of over 45% in size
How it was run: (§2)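 Normalized to DMSO and empty-well controls, the luminescence data from CellTiter-Glo after 48 hr drug exposure were fitted across 11 concentrations. Reported metrics are area under the dose-response curve and its Z-transformed form.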

[4] = BET inhibitor-based combinations targeting novel dependencies in MECOM-rearranged (r) AML: HNT-34 cell line (AID 2202234); conditions: HNT-34 AML viability, CellTiter-Glo luminescence, 48 h; series mostly up to 46 µM; also: nearly all actives have a fitted effect of over 35% in size
How it was run: as §2

[5] = BET inhibitor-based combinations targeting novel dependencies in MECOM-rearranged (r) AML: AML-191 cell line (AID 2202236; also: nearly all actives have a fitted effect of over 35% in size); conditions: AML-191 viability, CellTiter-Glo luminescence, 48 h; series mostly up to 46 µM
How it was run: as §1

[6] = BET inhibitor-based combinations targeting novel dependencies in MECOM-rearranged (r) AML: AML-194 cell line (AID 2202237; also: nearly all actives have a fitted effect of over 40% in size); conditions: AML-194 (MECOM-r AML) viability, CellTiter-Glo, 48 h; series mostly up to 46 µM
How it was run: as §1

[7] = BET inhibitor-based combinations targeting novel dependencies in MECOM-rearranged (r) AML: UCSD-AML1 cell line (AID 2202235); conditions: UCSD-AML1 AML cells viability, CellTiter-Glo, 48 h; series mostly up to 46 µM; also: nearly all actives have a fitted effect of over 40% in size
How it was run: as §2
Potency is read from the fitted curve at half-maximal effect.

COCCn1c2c([n+](Cc3cnccn3)c1C)C(=O)c1ccccc1C2=O
active: Potency [1] 1180 nM | Potency [2] 52.5 nM | Potency [3] 66.1 nM | Potency [4] 166 nM | Potency [5] 148 nM | Potency [6] 186 nM

CN(C)c1cc(NC(=O)CNC(C)(C)C)c(O)c2c1C[C@H]1C[C@H]3[C@H](N(C)C)C(=O)C(C(N)=O)=C(O)[C@]3(O)C(=O)C1=C2O
inactive: viability [1] 74.8% | Potency [2] | Potency [3] | Potency [4] | Potency [5] | Potency [6]

COc1cc(N2CCN(C)CC2)ccc1Nc1ncc2c(n1)N(C)c1ccccc1C(=O)N2C
active: Potency [1] 16600 nM | Potency [2] 2350 nM | Potency [3] 1320 nM | Potency [4] 16600 nM | Potency [5] 18600 nM | Potency [6] 20900 nM

COc1cc(OC)cc(N2CCN(C(=O)Nc3nc4cc(F)ccc4nc3OC)CC2)c1
active: Potency [1] 1320 nM | Potency [2] 1050 nM | Potency [3] 934 nM | Potency [4] 833 nM | Potency [5] 934 nM | Potency [6] 1050 nM

CCNCCc1ccc(CN(CC)c2cc(OC)ccc2[C@@H]2CCc3cc(O)ccc3C2)cc1
active: Potency [1] 9340 nM | Potency [2] 6610 nM | Potency [3] 5900 nM | Potency [4] 8330 nM | Potency [5] 7420 nM | Potency [6] 8330 nM

N=C(N)c1ccc2nc(-c3cc(CC(=O)N[C@@H](CC(=O)O)C(=O)O)cc(-c4cc(S(N)(=O)=O)ccc4O)c3O)[nH]c2c1
inactive: viability [1] 117% | Potency [2] | Potency [3] | Potency [4] | Potency [5] | Potency [6]

COC(=O)c1ccc([C@H]2c3[nH]c4ccccc4c3C[C@H](C(=O)OC)N2C(=O)CCl)cc1
active: Potency [1] 93.4 nM | Potency [2] 105 nM | Potency [3] 833 nM | Potency [4] 93.4 nM | Potency [5] 132 nM | Potency [6] 105 nM

C[C@H](CCC(=O)O)[C@H]1CC[C@H]2[C@@H]3[C@@H](O)C[C@@H]4C[C@H](O)CC[C@]4(C)[C@H]3CC[C@]12C
inactive: viability [1] 111% | Potency [2] | Potency [3] | Potency [4] | Potency [5] | Potency [6]

CC(C)NC(=O)C1CCC(n2c(NC(=O)c3ccc(F)cc3)nc3ccc(CN4CCC(C(C)(C)O)CC4)cc32)CC1 (centres undefined)
inactive: viability [1] 121% | Potency [7]
active: Potency [2] 3620 nM | Potency [3] 1820 nM

O=S(=O)(Nc1ccc(-c2cccnc2)c2cccnc12)c1cccc(C(F)(F)F)c1
active: Potency [1] 10500 nM | Potency [2] 7420 nM | Potency [3] 7420 nM | Potency [4] 4170 nM | Potency [5] 5900 nM | Potency [6] 7420 nM

CCCNC(=O)c1cn2ncnc(Nc3cc(C(=O)NC4CC4)ccc3C)c2c1C
inactive: viability [1] 99.9% | Potency [2] | Potency [3] | Potency [4] | Potency [5] | Potency [6]

CNc1ncc2cc(-c3cc(NC(=O)NCCC(C)(C)C)c(F)cc3C)c(C)nc2n1
active: Potency [1] 2350 nM | Potency [2] 662 nM | Potency [3] 468 nM | Potency [7] 1050 nM

OC1CCC([C@H](O)C[C@H]2c3c(F)cccc3-c3cncn32)CC1 (some centres undefined)
inactive: viability [1] 118% | Potency [2] | Potency [3] | Potency [4] | Potency [5] | Potency [6]

CC1(C)OCCn2c1nc1c(N3CCOCC3)nc(-c3cnc(N)nc3)nc12
active: Potency [1] 1860 nM | Potency [2] 934 nM | Potency [3] 934 nM | Potency [7] 468 nM

Cc1ccc(-n2[nH]c(C)c(N=Nc3cccc(-c4cccc(C(=O)O)c4)c3O)c2=O)cc1C
inactive: viability [1] 109% | Potency [2] | Potency [3] | Potency [4] | Potency [6]

C[C@]12CCC3[C@@H](CC[C@H]4NC(=O)C=C[C@]34C)[C@@H]1CC[C@@H]2C(=O)Nc1cc(C(F)(F)F)ccc1C(F)(F)F (some centres undefined)
inactive: viability [1] 118% | Potency [2] | Potency [3] | Potency [4] | Potency [5] | Potency [6]

COc1ccc2c(c1)c(C1=C(c3c[nH]c4ccccc34)C(=O)NC1=O)cn2CCCN(C)C
active: Potency [1] 23500 nM | Potency [2] 20900 nM | Potency [3] 372 nM | Potency [4] 16600 nM | Potency [5] 23500 nM | Potency [6] 23500 nM

C=C1/C(=C/C=C2\CCCC3(C)[C@@H]([C@H](C)/C=C/C=C/C(O)(CC)CC)CC[C@@H]23)C[C@@H](O)C[C@@H]1O (some centres undefined)
active: Potency [2] 16600 nM | Potency [3] 5250 nM
inactive: viability [1] 89.5% | Potency [7]

O=[N+]([O-])c1ccc(O)c2ncccc12
active: Potency [1] 16600 nM | Potency [2] 14800 nM | Potency [3] 13200 nM | Potency [4] 7420 nM | Potency [5] 8330 nM | Potency [6] 9340 nM

NC1CCCN(c2c(/C=C3\SC(=O)NC3=O)cccc2-c2ccccc2)C1 (centres undefined)
active: Potency [1] 5900 nM | Potency [2] 235 nM | Potency [3] 1180 nM | Potency [7] 590 nM | Potency [5] 18600 nM

Nc1nc(F)nc2c1ncn2[C@@H]1O[C@H](COP(=O)(O)O)[C@@H](O)[C@@H]1O
active: Potency [1] 3720 nM | Potency [2] 20900 nM | Potency [3] 11800 nM | Potency [7] 1180 nM | Potency [5] 3320 nM | Potency [6] 4170 nM

C[C@H]1CNCCCN1S(=O)(=O)c1cccc2cncc(F)c12
inactive: viability [1] 113% | Potency [2] | Potency [3] | Potency [7] | Potency [5] | Potency [6]

Cc1ccc(S(=O)(=O)Nc2cc(-c3ccc(C#N)s3)ccc2C)cc1
active: Potency [1] 74.2 nM | Potency [2] 93.4 nM | Potency [3] 105 nM | Potency [7] 66.1 nM | Potency [5] 74.2 nM | Potency [6] 83.3 nM

COc1ccc(N2C(=O)N(c3c(C)cccc3Cl)Cc3cnc(Nc4ccc(C5CCN(C)CC5)cc4OC)nc32)nc1
active: Potency [1] 16600 nM | Potency [2] 16600 nM | Potency [3] 2950 nM | Potency [7] 13200 nM | Potency [5] 16600 nM | Potency [6] 18600 nM

NS(=O)(=O)Oc1ccc2c3c(c(=O)oc2c1)CCCCC3
inactive: viability [1] 105% | Potency [2] | Potency [3] | Potency [7] | Potency [5] | Potency [6]

CC(=O)N1c2ccc(-c3ccc(C(=O)O)cc3)cc2[C@H](Nc2ccc(Cl)cc2)C[C@@H]1C
active: Potency [1] 372 nM | Potency [2] 66.1 nM | Potency [3] 93.4 nM | Potency [7] 1320 nM | Potency [5] 468 nM

CCN(CC)CCCC[C@H](NC(=O)[C@H](CC(C)C)NC(=O)[C@H](C)NC(=O)[C@H](Cc1ccccc1)NC(=O)c1ccc(C(C)(C)C)cc1)C(=O)N[C@@H](CO)C(=O)OC ({Benzoyl(4-tBu)}-FAL[Lys(Et2)]S-OMe)
inactive: viability [1] 71.5% | Potency [2] | Potency [3] | Potency [7] | Potency [5]

NC[C@H]1O[C@H](O[C@H]2[C@H](O)[C@@H](O[C@H]3O[C@H](CO)[C@@H](O)[C@H](N)[C@H]3O)[C@H](N)C[C@@H]2N)[C@H](N)C[C@@H]1O
inactive: viability [1] 115% | Potency [2] | Potency [3] | Potency [7] | Potency [5]

COc1ccc(S(=O)(=O)Nc2cc(-c3csc(C#N)c3)ccc2C)cc1
active: Potency [1] 209 nM | Potency [2] 148 nM | Potency [3] 235 nM | Potency [7] 148 nM | Potency [5] 132 nM | Potency [6] 332 nM

CC1(C)O[C@@H]2C[C@H]3[C@@H]4CCC5=CC(=O)C=C[C@]5(C)[C@H]4[C@@H](O)C[C@]3(C)[C@]2(C(=O)CO)O1
active: Potency [6] 332 nM
inactive: viability [1] 114% | Potency [2] | Potency [3] | Potency [7] | Potency [5]

Cc1ccc(F)c(NC(=O)Nc2ccc(-c3cccc4[nH]nc(N)c34)cc2)c1
active: Potency [1] 14800 nM | Potency [2] 18600 nM | Potency [3] 7.4 nM | Potency [7] 16600 nM | Potency [5] 16600 nM | Potency [6] 16600 nM

CCCCc1ccc2nc(NC(=O)OC)[nH]c2c1
active: Potency [1] 263 nM | Potency [2] 148 nM | Potency [3] 186 nM | Potency [7] 118 nM | Potency [5] 118 nM | Potency [6] 105 nM

CC(C)(C)c1[nH]cnc1/C=c1\[nH]c(=O)/c(=C/c2ccccc2)[nH]c1=O
active: Potency [1] 83.3 nM | Potency [2] 74.2 nM | Potency [3] 83.3 nM | Potency [7] 59 nM | Potency [5] 59 nM | Potency [6] 74.2 nM

COc1cc2ncn(-c3cc(OCc4ccccc4C(F)(F)F)c(C(N)=O)s3)c2cc1OC
active: Potency [1] 1860 nM | Potency [2] 1180 nM | Potency [3] 2090 nM | Potency [7] 2350 nM | Potency [5] 1480 nM | Potency [6] 1050 nM

Cn1cc(C2=C(c3cn(C)c4cc([N+](=O)[O-])ccc34)C(=O)NC2=O)c2ccccc21
active: Potency [1] 2350 nM | Potency [2] 662 nM | Potency [3] 833 nM | Potency [7] 833 nM | Potency [5] 662 nM | Potency [6] 417 nM

O=C(NO)c1ccc(C2=Nc3ccccc3Oc3ccccc32)cc1
active: Potency [1] 2950 nM | Potency [2] 5250 nM | Potency [3] 1860 nM | Potency [7] 4170 nM | Potency [5] 3320 nM | Potency [6] 4680 nM

C[C@H]1COCCN1c1cc(C2(S(=O)(=O)C3CC3)CC2)nc(-c2ccc(NC(=S)NCCO)cc2)n1
active: Potency [1] 417 nM | Potency [2] 833 nM | Potency [3] 93.4 nM | Potency [7] 10.5 nM

O=C(CCCCCCNC(=O)c1cnc(N(c2ccccc2)c2ccccc2Cl)nc1)NO
active: Potency [1] 9340 nM | Potency [2] 7420 nM | Potency [3] 3720 nM | Potency [7] 9340 nM | Potency [5] 7420 nM | Potency [6] 10500 nM

Cc1cc(/C=c2/sc3nc4ccccc4n3c2=O)c(C)n1-c1ccccc1
active: Potency [2] 14800 nM | Potency [3] 20900 nM | Potency [5] 16600 nM
inactive: viability [1] 105% | Potency [7]

COc1cc(F)ccc1-c1ncnc(Nc2cccc(CS(C)(=N)=O)c2)n1 (centres undefined)
active: Potency [1] 1320 nM | Potency [2] 934 nM | Potency [3] 742 nM | Potency [7] 833 nM | Potency [5] 662 nM | Potency [6] 934 nM
